Values joined by “and” are separate entries in the source; they are usually repeats but may differ in a detail not shown here. Identical values can stand only once. Inconclusive results are not listed. A number with no mark means an inactive call. Active and inactive are the calls of the source. Calls follow the shape of the dose curve; as a rule, active = well fitted curve in the direction sought with a large enough effect; inconclusive = small, poorly fitted or top-dose-only effect, or another doubt; inactive = no such curve, though single readings can be large; an effect the other way counts as inactive or inconclusive.

One experiment has as its system JEG-3. Briefly: Primary qHTS to identify gynecologic anti-cancer compounds using libraries of approved drugs and bioactive compounds (AID 1345084). Also: nearly all actives have a fitted effect of over 55% in size. The note with it: Gynecologic cancer cell panel viability, ATPlite luminescence, 48 h; series mostly up to 57.5 µM. In outline:
(§1)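 ATP-based viability (ATPlite), 1,000 cells/well, 16 h pre-incubation, 48 h compound at 37 C, 5% CO2, 15 min RT before read.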

The next experiment deals with OV90. Described as above. The note with it: Gynecologic cancer cell panel viability, ATPlite luminescence, 48 h; series mostly up to 57.5 µM. In outline:
as §1

For the next experiment, the system named is PA-1. Described as above. The settings on record: Gynecologic cancer cell panel viability, ATPlite luminescence, 48 h; series mostly up to 57.5 µM. In outline: as §1
The next experiment relates to SKOV3. The experiment is described as above. The note with it: Gynecologic cancer cell panel viability, ATPlite luminescence, 48 h; series mostly up to 57.5 µM. In outline:
as §1

The test system of the next experiment is Tov-21-G. Described as above. The note with it: Gynecologic cancer cell panel viability, ATPlite luminescence, 48 h; series mostly up to 57.5 µM. In outline: as §1
A further experiment has as its system Tov112D. The description is as above. The settings on record: Gynecologic cancer cell panel viability, ATPlite luminescence, 48 h; series mostly up to 57.5 µM. In outline:
as §1

Experiment [1] is described as follows: Drug repurposing screens with cells derived from glioblastoma tumor samples (AID 1345199). Also: nearly all actives have a fitted effect of over 40% in size. Also: potency is read from the fitted curve at half-maximal effect. The settings on record: GBM patient neurospheres viability, ATP luminescence, 48 h. In outline: (§2)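 Four patient lines of CD133+ GBM neurospheres were screened at several concentrations; hits were retested in those lines plus three slower-growing GBM lines, using 48-hour treatment and ATP-based viability.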

Another experiment has as its system astro. Described as above. The settings on record: viability, ATP luminescence, 48 h; series mostly up to 45.9 µM. In outline: as §2
Where [2] appears, read: at 45.9 µM (top of the series), tumour line B.
[3] abbreviates: at 45.9 µM (top of the series), tumour line D.
Where [4] appears, read: at 46.1 µM (top of the series), tumour line C.
[5] abbreviates: at 46 µM (top of the series), tumour line A.
Where [6] appears, read: at 20 µM (top of the series), tumour line C.
Setting [7] is: at 21.2 µM (top of the series), tumour line B.
[8] abbreviates: at 21.2 µM (top of the series), tumour line D.
Setting [9] is: at 21.3 µM (top of the series), tumour line A.
% is scaled to controls: 0 for no effect and ±100 for the full control effect.

With `CC(C)NC[C@@H](O)COc1cccc2ccccc12`, the Potency entry in the experiment on JEG-3, in the experiment on OV90, in the experiment on PA-1, in the experiment on SKOV3, in the experiment with Tov-21-G and in the experiment on Tov112D was “inactive” throughout. In addition, the Potency entry in the experiment on astro was “inactive”. Moreover, the figures for the activity, negative = cell killing in experiment [1] (setting [2]), in experiment [1] (setting [3]) and in experiment [1] (setting [4]) were -11.2%, -22.3% and -5.6%, respectively. Moreover, the Potency in experiment [1] (tumour line A) was 28.2 µM (active).

With `CCOC(=O)[C@H](CCc1ccccc1)N[C@@H](C)C(=O)N1Cc2ccccc2C[C@H]1C(=O)O`, the Potency result in the experiment with JEG-3, with OV90, with PA-1, in the experiment on SKOV3, with Tov-21-G and with Tov112D was “inactive” throughout. Moreover, the Potency result in the experiment with astro is “inactive”. Further, the activity, negative = cell killing in experiment [1] (setting [2]) is -8.88%; in experiment [1] (setting [3]) it was -11.4%; in experiment [1] (setting [5]), -15.3%; in experiment [1] (setting [4]) it was 11.9%.

`CC(=O)N/N=C/c1ccc([N+](=O)[O-])o1`: the Potency entry in the experiment with JEG-3, in the experiment on OV90, in the experiment with PA-1, in the experiment on SKOV3, with Tov-21-G and with Tov112D was “inactive” each time.

As for `Cc1ccnc(NS(=O)(=O)c2ccc(N)cc2)n1`, the Potency entry with JEG-3, in the experiment with OV90, in the experiment with PA-1, with SKOV3, in the experiment with Tov-21-G and with Tov112D was “inactive” each time. For the same compound, in the experiment on astro, the Potency entry was “inactive”. The activity, negative = cell killing was -10.2% in experiment [1] (setting [6]), -5.77% in experiment [1] (setting [7]), -5.49% in experiment [1] (setting [8]) and -16.8% in experiment [1] (setting [9]).

For `NCCCC[C@H](N[C@@H](CCc1ccccc1)C(=O)O)C(=O)N1CCC[C@H]1C(=O)O`, the Potency entry with JEG-3, with OV90, with PA-1, in the experiment on SKOV3, in the experiment on Tov-21-G and with Tov112D was “inactive” throughout. In the experiment with astro, the Potency entry was “inactive”. Further, the activity, negative = cell killing in experiment [1] (setting [6]) was 16.9%; in experiment [1] (setting [7]), -0.103%; in experiment [1] (setting [8]) it was -3.03%; in experiment [1] (setting [9]), 10.9%.

Regarding `C[C@H]1[C@H](NC(=O)/C(=N/OC(C)(C)C(=O)O)c2csc(N)n2)C(=O)N1S(=O)(=O)O` (stereo in doubt), the Potency entry in the experiment on JEG-3, with OV90, in the experiment on PA-1, in the experiment on SKOV3, with Tov-21-G and in the experiment on Tov112D was “inactive” throughout. The Potency result with astro is “inactive”. Further, the activity, negative = cell killing in experiment [1] (setting [6]) is -1.55%; in experiment [1] (setting [7]), -2.78%; in experiment [1] (setting [8]), 9.37%; in experiment [1] (setting [9]), -17.3%.

For `CN(C(=O)CN(CCO)CC(=O)N(C)C(C)(C)Cc1ccccc1)C(C)(C)Cc1ccccc1`, the Potency result with JEG-3, with OV90, with PA-1, in the experiment with SKOV3, with Tov-21-G and in the experiment on Tov112D was “inactive” throughout. The Potency entry in the experiment on astro was “inactive”. Moreover, the figures for the activity, negative = cell killing in experiment [1] (setting [6]), in experiment [1] (setting [7]) and in experiment [1] (setting [8]) were 7.73%, -8.65% and -0.577%, respectively. Moreover, the Potency in experiment [1] (tumour line A) is 10 µM (active).

Turning to `NC(=O)CC[C@@H]1NC(=O)[C@H](Cc2ccccc2)NC(=O)[C@H](Cc2ccc(O)cc2)NC(=O)CCSSC[C@@H](C(=O)N2CCC[C@H]2C(=O)N[C@@H](CCCN=C(N)N)C(=O)NCC(N)=O)NC(=O)[C@H](CC(N)=O)NC1=O`, the Potency entry in the experiment on JEG-3, with OV90, in the experiment on PA-1, with SKOV3, with Tov-21-G and in the experiment with Tov112D was “inactive” throughout. Besides, in the experiment on astro, the Potency result was “inactive”. For the same compound, the activity, negative = cell killing in experiment [1] (setting [2]) is -2.8% and 1.21%; in experiment [1] (setting [3]) it was -7.07% and -4.13%; in experiment [1] (setting [5]), -24.9% and -29%; in experiment [1] (setting [4]) it was -17.6% and 1.07%.

As for `Cc1c(C(N)=O)cc([N+](=O)[O-])cc1[N+](=O)[O-]`, the Potency result with JEG-3, in the experiment with OV90, with PA-1, in the experiment with SKOV3, with Tov-21-G and with Tov112D was “inactive” throughout. Further, in the experiment on astro, the Potency entry is “inactive”. In addition, the activity, negative = cell killing in experiment [1] (setting [2]) was -3.44%; in experiment [1] (setting [3]), -20.3%; in experiment [1] (setting [5]), -15.4%; in experiment [1] (setting [4]), 1.23%.

In the case of `COc1ccc(OC)c(C(O)CNC(=O)CN)c1` (stereo not given), the Potency entry in the experiment with JEG-3, with OV90, in the experiment with PA-1, in the experiment on SKOV3, in the experiment on Tov-21-G and in the experiment on Tov112D was “inactive” each time. In the experiment with astro, the Potency result is “inactive”. In addition, the activity, negative = cell killing is -8.51% in experiment [1] (setting [6]), -10.1% in experiment [1] (setting [7]), -7.78% in experiment [1] (setting [8]) and -30.8% in experiment [1] (setting [9]).

As to `COc1cc(C(=S)N2CCOCC2)cc(OC)c1OC`, the Potency result in the experiment with JEG-3, in the experiment with OV90, with PA-1, in the experiment with SKOV3, in the experiment with Tov-21-G and in the experiment with Tov112D was “inactive” throughout. In addition, in the experiment with astro, the Potency result was “inactive”. Moreover, the activity, negative = cell killing is -7.77% in experiment [1] (setting [2]), -20% in experiment [1] (setting [3]), -25.7% in experiment [1] (setting [5]) and -20.5% in experiment [1] (setting [4]).

As to `CCN1CCN(c2cc3c(cc2F)c(=O)c(C(=O)O)cn3C2CC2)CC1`, the Potency result in the experiment on JEG-3, in the experiment on OV90, in the experiment with PA-1, with SKOV3, in the experiment with Tov-21-G and in the experiment on Tov112D was “inactive” throughout. Moreover, in the experiment with astro, the Potency result is “inactive”. The activity, negative = cell killing in experiment [1] (setting [2]) was 9.67%; in experiment [1] (setting [3]), -1.9%; in experiment [1] (setting [5]), -9.98%; in experiment [1] (setting [4]), 17.2%.

With `COc1cc(/C=C/C(=O)O[C@H]2CC[C@]34C[C@]35CC[C@]3(C)[C@@H]([C@H](C)CCC=C(C)C)CC[C@@]3(C)[C@@H]5CC[C@H]4C2(C)C)ccc1O`, the Potency result in the experiment with JEG-3, with OV90, with PA-1, in the experiment with SKOV3, in the experiment with Tov-21-G and in the experiment with Tov112D was “inactive” each time. Besides, the activity, negative = cell killing in experiment [1] (setting [2]) was -21.5%; in experiment [1] (setting [3]), -21.3%; in experiment [1] (setting [5]) it was -29.3%; in experiment [1] (setting [4]), -22.4%. The Potency in the experiment on astro is 17.8 µM (active).

For the compound `NC(CS)C(=O)O` (stereo not given), the Potency entry with JEG-3, with OV90, in the experiment with PA-1, with SKOV3, in the experiment with Tov-21-G and in the experiment on Tov112D was “inactive” throughout. Also, the Potency entry in the experiment with astro was “inactive”. In addition, the activity, negative = cell killing in experiment [1] (setting [2]) was -9.5%; in experiment [1] (setting [3]), -0.348%; in experiment [1] (setting [5]), -20.7%; in experiment [1] (setting [4]), -17%.

Take `CN=C(NC#N)Nc1ccc(C2=NNC(=O)CC2C)cc1` (stereo not given): the Potency result in the experiment on JEG-3, in the experiment on OV90, in the experiment on PA-1, in the experiment with SKOV3, with Tov-21-G and in the experiment with Tov112D was “inactive” throughout. Moreover, the Potency result in the experiment with astro was “inactive”. For the same compound, the activity, negative = cell killing in experiment [1] (setting [2]) was -9.56%; in experiment [1] (setting [3]), 17.5%; in experiment [1] (setting [5]), -26.1%; in experiment [1] (setting [4]) it was -22.3%.

Values taken from PubChem BioAssay (NCATS).
